Test results as given in PubChem BioAssay (Tox21).
Values joined by “and” are separate entries in the source; they are usually repeats but may differ in a detail not shown here. Equal values may be shown once. Inconclusive results are not listed. A structure can be active in one record and inactive in another. Active and inactive are the calls of the source. Unless noted, calls come from the whole dose curve.

Legend:
[1] = Nuclear factor erythroid 2-related factor 2/antioxidant responsive element (Nrf2/ARE) small molecule agonists: qHTS cell viability counter screen in human keratinocytes (AID 1919968; active = well fitted cell-killing curve with a large enough effect in the repeat runs; note: nearly all actives have a fitted effect of over 55% in size; note: potency is the fitted concentration of half-maximal effect)
How it was run: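 Measured as CellTiter-Fluor fluorescence, this readout tracks cytotoxicity in the same wells as the ARE-luciferase screen. HaCaT reporter cells (1,500/well) received compounds after a 5 h pre-incubation and were exposed for 23 h.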

[2] = Nuclear factor erythroid 2-related factor 2/antioxidant responsive element (Nrf2/ARE) small molecule agonists: luciferase reporter gene qHTS assay in human keratinocytes (AID 1919969); note: nearly all actives have a fitted effect of over 35% in size; note: potency is the fitted concentration of half-maximal effect
[3] = G protein-coupled receptor (GPCR) small molecule agonists, calcium flux assay: HEK293 wild type cell line counter screen (AID 1920065)
How it was run: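 Readout: fluorescence at 480 nm excitation/540 nm emission, sampled at 1 s intervals for 3 min. Cells had been cultured 18 h, then dye-loaded 1 h at 37 C before compound or ATP addition.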

[4] = p53 small molecule agonists, cell-based qHTS assay with human liver microsomes (AID 1963577);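 note: p53 response element beta-lactamase reporter cells with liver microsomes plus NADPH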
How it was run: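 16 h, 37 C exposure of p53RE-bla cells to compounds with human liver microsomes and NADPH (0.5 mg/mL final each); detection via LiveBLAzer mixture, 2 h dark at room temperature.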

[5] = p53 small molecule agonists, cell-based qHTS assay with rat liver microsomes (AID 1963578)
How it was run: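 With rat liver microsomes and NADPH present (0.5 mg/mL final each), p53RE-bla cells are treated with compound for 16 h at 37 C. LiveBLAzer detection mixture is then applied for 2 h at room temperature in the dark.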

[6] = p53 small molecule agonists, cell-based qHTS assay with human liver microsomes: qHTS cell viability counter screen (AID 1963579); note: nearly all actives have a fitted effect of over 45% in size
How it was run: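 In this multiplexed counter screen, the reporter plates were subsequently treated with CellTiter-Glo so that cell viability, reflected by luminescence, could be recorded for p53RE-bla cells dosed 16 h with compounds under microsomal activation (HLM and NADPH).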

[7] = p53 small molecule agonists, cell-based qHTS assay with rat liver microsomes: qHTS cell viability counter screen (AID 1963580); note: nearly all actives have a fitted effect of over 45% in size
How it was run: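 HCT-116 p53RE-bla, 4,000 cells/well, 5 h pre-incubation; cpd + rat liver microsomes 0.5 mg/mL + NADPH 0.5 mg/mL (final); 16 h, 37 C; CellTiter-Glo, 30 min RT; luminescence.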

[8] = p53 small molecule agonists, cell-based qHTS assay: qHTS cell viability counter screen (AID 1963581); note: nearly all actives have a fitted effect of over 45% in size
How it was run: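 In the same plates used for the p53 bla reporter, HCT-116 cells given compounds for 16 h at 37 C received CellTiter-Glo; luminescence was recorded 30 min later at room temperature.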

[9] = p53 small molecule agonists, cell-based qHTS assay (AID 1963582; active = well fitted activation curve with a large enough effect in the signal ratio in the repeat runs, not every such curve was filed as active; the % refers to the signal ratio)
How it was run: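 Compounds are pin-transferred in DMSO onto p53RE-bla cells and incubated 16 h at 37 C. The B/G FRET beta-lactamase substrate is then applied for 2 h at RT and fluorescence recorded.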

[10] = molecular target: 5-hydroxytryptamine receptor 2A (Homo sapiens) (UniProt P28223); experiment: 5-hydroxytryptamine receptor 2A (HTR2A) small molecule antagonists, cell-based qHTS assay (AID 1963586); note: nearly all actives have a fitted effect of over 45% in size
How it was run: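 Antagonist-mode intracellular calcium assay: DOI (4 nM) added after 5 min compound pre-incubation at room temperature to dye-loaded HTR2A-CHO cells. Fluorescence followed for 3 min, sampled every second.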

[11] = molecular target: 5-hydroxytryptamine receptor 2A (Homo sapiens) (UniProt P28223); experiment: 5-hydroxytryptamine receptor 2A (HTR2A) small molecule agonists, cell-based qHTS assay (AID 1963587); note: nearly all actives have a fitted effect of over 30% in size; note: potency is the fitted concentration of half-maximal effect
How it was run: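 Kinetic calcium-flux fluorescence (2 min, 1 sec intervals) after compound addition in agonist mode. HTR2A-CHO cells were cultured 18 h, then dye-loaded 1 h at 37 C.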

[12] = molecular target: Muscarinic acetylcholine receptor M1 (Homo sapiens) (UniProt P11229); experiment: Cholinergic receptor muscarinic 1 (CHRM1) small molecule antagonists, cell-based qHTS assay (AID 1963588); note: nearly all actives have a fitted effect of over 40% in size; note: potency is the fitted concentration of half-maximal effect
How it was run: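 CHRM1-CHO calcium-flux assay, antagonist mode. Cells were seeded 18 h, dye-loaded 1 h at 37 C and given compound for 5 min at RT, then acetylcholine was added at 50nM. FDSS fluorescence was read 3 min; 15 concentrations, three runs.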

[13] = molecular target: Muscarinic acetylcholine receptor M1 (Homo sapiens) (UniProt P11229); experiment: Cholinergic receptor muscarinic 1 (CHRM1) small molecule agonists, cell-based qHTS assay (AID 1963589); note: nearly all actives have a fitted effect of over 35% in size; note: potency is the fitted concentration of half-maximal effect
How it was run: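 Each compound was tested at 15 concentrations across three independent runs on dye-loaded CHO cells stably expressing human CHRM1, reading intracellular calcium fluorescence kinetically at 1 sec intervals.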

[14] = cAMP Responsive Elements (CRE) small molecule antagonists, cell-based qHTS assay (AID 1963591; active = well fitted inhibition curve with a large enough effect in the signal ratio in the repeat runs, not every such curve was filed as active; the % refers to the signal ratio)
How it was run: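 Inhibition of NKH477-driven (0.25 uM final) CRE-beta-lactamase signal in HEK293T cells, 3 h compound exposure at 37 °C, detected by FRET substrate fluorescence.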

[15] = molecular target: Beta-2 adrenergic receptor (Homo sapiens) (UniProt P07550); experiment: Adrenergic beta2 receptor (ADRB2) small molecule antagonists, cell-based qHTS assay (AID 1963592); note: nearly all actives have a fitted effect of over 50% in size; note: potency is the fitted concentration of half-maximal effect
How it was run: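 Cells (CHO, stable ADRB2 overexpression) incubated 18-20hr at 37C; compounds added from DMSO; agonist mix (1nM isoproterenol, 100uM IBMX, 25uM Ro-20-1724) added; 0.5hr RT; d2-cAMP and anti-cAMP-cryptate added; 1hr RT; 665/615 nm read.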

[16] = molecular target: Beta-2 adrenergic receptor (Homo sapiens) (UniProt P07550); experiment: Adrenergic beta2 receptor (ADRB2) small molecule agonists, cell-based qHTS assay (AID 1963593);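 note: CHO cells stably overexpressing human ADRB2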
How it was run: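 CHO cells stably over-expressing ADRB2 were plated overnight at 37C, then dosed with compounds plus a stimulation mix containing 100uM IBMX and 25uM Ro-20-1724 for 0.5hr at room temperature. cAMP was measured by HTRF competition, 1hr.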

[17] = molecular target: D(2) dopamine receptor (Homo sapiens) (UniProt P14416); experiment: Dopamine D2 receptor (DRD2) small molecule agonists, cell-based qHTS assay (AID 1963594); note: nearly all actives have a fitted effect of over 35% in size
How it was run: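 cAMP accumulation in DRD2-HEK293 cells measured by HTRF after 1 h detection; compounds added 10 min before NKH477 (200nM […]) forskolin-analogue stimulation, 30 min at room temperature, with Ro20-1724 present at 0.1 mM final.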

[18] = molecular target: D(2) dopamine receptor (Homo sapiens) (UniProt P14416); experiment: Dopamine D2 receptor (DRD2) small molecule antagonists, cell-based qHTS assay (AID 1963595; active = well fitted inhibition curve with a large enough effect in the signal ratio in the repeat runs, with a control signal flat; the % refers to the signal ratio; note: potency is the fitted concentration of half-maximal effect)
How it was run: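 Human DRD2 antagonist qHTS measuring cAMP by HTRF. The cells are exposed to compound for 10 min, then to NKH477 (200 nM) and quinpirole (12 nM) for 30 min at RT, with Ro20-1724 (0.1 mM) present throughout.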

[19] = cAMP Responsive Elements (CRE) small molecule agonists, cell-based qHTS assay (AID 1963590)
How it was run: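 Cell line: CRE-bla HEK 293T; medium DMEM/10% dialyzed FBS/0.1 mM NEAA/1 mM pyruvate/25 mM HEPES; 3 h compound exposure; beta-lactamase FRET readout after 2 h substrate loading at RT.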

[20] = molecular target: Gonadotropin-releasing hormone receptor (Homo sapiens) (UniProt P30968); experiment: Human gonadotropin-releasing hormone receptor (GnRHR) small molecule agonists, calcium flux assay in GnRHR-HEK293 cells (AID 1920063); note: nearly all actives have a fitted effect of over 35% in size
How it was run: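 Fluorescence kinetics (480 nm excitation, 540 nm emission; 3 min, 1 s steps) report calcium mobilisation in human GnRHR-HEK293 cells in agonist mode. Dye incubation: 1 h, 37 C.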

Measured: Potency

Sequence of Muscarinic acetylcholine receptor M1 (Homo sapiens) (P11229 whole entry, looked up): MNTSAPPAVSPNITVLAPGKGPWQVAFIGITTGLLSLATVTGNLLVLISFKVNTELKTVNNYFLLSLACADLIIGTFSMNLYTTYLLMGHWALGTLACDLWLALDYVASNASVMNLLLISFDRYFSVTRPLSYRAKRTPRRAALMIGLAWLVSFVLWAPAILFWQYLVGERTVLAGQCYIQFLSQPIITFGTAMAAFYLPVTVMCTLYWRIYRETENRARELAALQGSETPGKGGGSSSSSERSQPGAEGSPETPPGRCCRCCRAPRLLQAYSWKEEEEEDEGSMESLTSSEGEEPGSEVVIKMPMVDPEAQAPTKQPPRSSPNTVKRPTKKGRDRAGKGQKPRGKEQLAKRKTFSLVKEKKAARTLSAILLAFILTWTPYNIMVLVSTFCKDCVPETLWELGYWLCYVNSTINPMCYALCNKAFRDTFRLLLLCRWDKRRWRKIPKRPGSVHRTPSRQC
Sequence of 5-hydroxytryptamine receptor 2A (Homo sapiens) (P28223 whole entry, looked up): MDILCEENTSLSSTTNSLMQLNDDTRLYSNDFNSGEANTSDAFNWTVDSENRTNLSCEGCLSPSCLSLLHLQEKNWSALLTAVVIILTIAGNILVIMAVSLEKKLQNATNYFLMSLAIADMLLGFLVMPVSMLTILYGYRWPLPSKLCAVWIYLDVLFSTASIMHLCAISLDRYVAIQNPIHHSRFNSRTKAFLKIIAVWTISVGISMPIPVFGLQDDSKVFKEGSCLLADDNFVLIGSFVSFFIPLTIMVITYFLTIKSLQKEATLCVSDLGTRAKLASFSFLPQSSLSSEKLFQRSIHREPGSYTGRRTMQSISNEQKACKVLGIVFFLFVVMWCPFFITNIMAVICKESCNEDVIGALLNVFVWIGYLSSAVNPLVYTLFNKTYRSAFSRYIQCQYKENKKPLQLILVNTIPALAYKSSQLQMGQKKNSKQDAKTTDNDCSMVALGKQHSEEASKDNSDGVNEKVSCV
Sequence of Beta-2 adrenergic receptor (Homo sapiens) (P07550 whole entry, looked up): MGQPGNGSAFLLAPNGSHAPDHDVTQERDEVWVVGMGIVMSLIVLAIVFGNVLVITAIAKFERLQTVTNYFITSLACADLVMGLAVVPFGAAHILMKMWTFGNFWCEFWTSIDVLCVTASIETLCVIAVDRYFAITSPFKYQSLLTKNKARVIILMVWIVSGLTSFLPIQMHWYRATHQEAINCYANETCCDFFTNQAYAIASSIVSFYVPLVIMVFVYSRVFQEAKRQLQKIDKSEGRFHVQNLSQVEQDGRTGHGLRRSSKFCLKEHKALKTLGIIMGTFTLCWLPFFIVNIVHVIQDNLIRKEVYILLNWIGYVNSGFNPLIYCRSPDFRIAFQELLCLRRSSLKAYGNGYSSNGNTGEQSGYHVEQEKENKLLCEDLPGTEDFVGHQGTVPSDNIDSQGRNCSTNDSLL
Sequence of Gonadotropin-releasing hormone receptor (Homo sapiens) (P30968 whole entry, looked up): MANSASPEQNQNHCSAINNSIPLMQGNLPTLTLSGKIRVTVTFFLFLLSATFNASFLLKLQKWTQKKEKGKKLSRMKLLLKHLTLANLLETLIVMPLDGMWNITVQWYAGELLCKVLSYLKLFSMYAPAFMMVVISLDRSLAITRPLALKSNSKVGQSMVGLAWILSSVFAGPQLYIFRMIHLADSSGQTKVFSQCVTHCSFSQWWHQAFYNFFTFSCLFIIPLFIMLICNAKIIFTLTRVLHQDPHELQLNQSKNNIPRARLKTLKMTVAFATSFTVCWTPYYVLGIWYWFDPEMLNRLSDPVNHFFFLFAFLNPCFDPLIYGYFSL
Sequence of D(2) dopamine receptor (Homo sapiens) (P14416 whole entry, looked up): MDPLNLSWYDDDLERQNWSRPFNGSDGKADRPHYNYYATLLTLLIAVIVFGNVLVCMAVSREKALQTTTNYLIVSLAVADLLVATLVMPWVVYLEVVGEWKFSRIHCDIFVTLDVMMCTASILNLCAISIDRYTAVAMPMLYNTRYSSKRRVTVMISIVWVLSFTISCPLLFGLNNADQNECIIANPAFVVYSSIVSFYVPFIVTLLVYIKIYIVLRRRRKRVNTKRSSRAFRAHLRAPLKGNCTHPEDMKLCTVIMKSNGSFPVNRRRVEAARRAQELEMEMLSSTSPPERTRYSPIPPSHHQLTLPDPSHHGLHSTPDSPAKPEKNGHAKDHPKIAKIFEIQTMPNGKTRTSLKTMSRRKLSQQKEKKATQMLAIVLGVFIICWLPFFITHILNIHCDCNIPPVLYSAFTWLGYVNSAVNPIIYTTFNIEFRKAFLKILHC

O=C1C2CC=CCC2C(=O)N1SC(Cl)(Cl)Cl (stereo not drawn)
inactive: [3] | [4] | [5] | [6] | [7] | [8] | [9] | [10] | [12] | [14] | [15] | [16] | [17]
inactive and 26.9 µM (active): [1]
inactive and 23.9 µM (active): [18]
inactive and 38.3 µM (active): [13]
active: [2] 54.3 µM and 7.57 µM | [11] 24.1 µM

O=c1nc(O)n(Cl)c(=O)n1Cl
inactive: [1] | [2] | [3] | [7] | [8] | [10] | [12] | [13] | [16] | [17] | [18]

C=CCO
inactive and 61.1 µM (active): [15]
inactive: [1] | [2] | [3] | [4] | [5] | [6] | [7] | [8] | [9] | [19] | [14] | [18]

CCCCOCCOP(=O)(OCCOCCCC)OCCOCCCC
inactive: [1] | [2] | [3] | [4] | [5] | [6] | [8] | [9] | [10] | [11] | [12] | [13] | [19] | [14] | [15] | [17]

N#Cc1nn(-c2c(Cl)cc(C(F)(F)F)cc2Cl)c(N)c1S(=O)C(F)(F)F (stereo not drawn)
active: [1] 61.5 µM
inactive: [2] | [3] | [4] | [5] | [6] | [8] | [10] | [11] | [12] | [13] | [15] | [16] | [17] | [18]

COc1ccc(N)cc1
inactive: [1] | [3] | [5] | [6] | [7] | [9] | [10] | [11] | [12] | [13] | [19] | [14] | [15] | [16] | [17] | [18]
inactive and 68 µM (active): [2]

C=CC(=O)NC(C)(C)CC(C)=O
inactive: [1] | [20] | [3] | [4] | [5] | [6] | [7] | [8] | [9] | [10] | [11] | [12] | [13] | [19] | [14] | [15] | [16] | [17] | [18]

Nc1ccncc1
inactive: [1] | [20] | [3] | [4] | [5] | [6] | [7] | [8] | [9] | [10] | [11] | [12] | [13] | [19] | [14] | [15] | [16] | [17] | [18]

OCC(O)CO
inactive: [1] | [2] | [4] | [5] | [6] | [7] | [8] | [9]

O=P1(N(CCCl)CCCl)NCCCO1 (stereo not drawn)
inactive: [1] | [2] | [3] | [4] | [5] | [6] | [7] | [8] | [9] | [19] | [14] | [15] | [16] | [17] | [18]

CC(C)OC(=O)Nc1cccc(Cl)c1
inactive: [1] | [2] | [4] | [5] | [6] | [7] | [8] | [9] | [10] | [11] | [12] | [19] | [15] | [16] | [18]

CCCC[N+]1(C)CCCC1 (tested in a mixture with another compound)
active: [12] 9.54 µM | [13] 4.96 µM
inactive: [1] | [2] | [3] | [5] | [6] | [7] | [8] | [9] | [10] | [11] | [19] | [14] | [15] | [16] | [17]

CC(C=O)Cc1ccc2c(c1)OCO2 (stereo not drawn)
inactive: [1] | [2] | [3] | [4] | [5] | [6] | [7] | [8] | [9] | [10] | [11] | [12] | [13] | [19] | [14] | [15] | [17] | [18]

Nc1ccc(Oc2ccc(N)cc2)cc1
inactive: [1] | [2] | [3] | [4] | [5] | [6] | [7] | [8] | [9] | [10] | [11] | [12] | [19] | [14] | [15] | [16] | [17] | [18]

O=Cc1ccc(Cl)cc1Cl
inactive: [1] | [2] | [3] | [4] | [5] | [6] | [7] | [8] | [9] | [10] | [11] | [13] | [19] | [14] | [15] | [17] | [18]

O=C(Cl)OCCOCCOC(=O)Cl
inactive: [1] | [2] | [3] | [4] | [5] | [6] | [7] | [8] | [9] | [10] | [11] | [13] | [19] | [14] | [15] | [16] | [18]
